According to PubChem BioAssay (Tox21):
Inconclusive results are not listed. Active and inactive are the calls of the source. Unless noted, calls follow the shape of the dose curve; as a rule, active = well fitted curve in the direction sought with a large enough effect in the repeat runs; inconclusive = weak or mixed curves; inactive = no such curve, though single readings can be large; an effect the other way counts as inactive or inconclusive.

Legend:
[1] = target: Thyrotropin receptor (Homo sapiens) (UniProt P16473); assay: qHTS assay to identify small molecule antagonists of the thyroid stimulating hormone receptor (TSHR) signaling pathway (AID 1259385; calls by dose curve; also: nearly all actives have a fitted effect of over 20% in size)
Thyrotropin receptor (Homo sapiens), sequence (P16473 whole entry, looked up): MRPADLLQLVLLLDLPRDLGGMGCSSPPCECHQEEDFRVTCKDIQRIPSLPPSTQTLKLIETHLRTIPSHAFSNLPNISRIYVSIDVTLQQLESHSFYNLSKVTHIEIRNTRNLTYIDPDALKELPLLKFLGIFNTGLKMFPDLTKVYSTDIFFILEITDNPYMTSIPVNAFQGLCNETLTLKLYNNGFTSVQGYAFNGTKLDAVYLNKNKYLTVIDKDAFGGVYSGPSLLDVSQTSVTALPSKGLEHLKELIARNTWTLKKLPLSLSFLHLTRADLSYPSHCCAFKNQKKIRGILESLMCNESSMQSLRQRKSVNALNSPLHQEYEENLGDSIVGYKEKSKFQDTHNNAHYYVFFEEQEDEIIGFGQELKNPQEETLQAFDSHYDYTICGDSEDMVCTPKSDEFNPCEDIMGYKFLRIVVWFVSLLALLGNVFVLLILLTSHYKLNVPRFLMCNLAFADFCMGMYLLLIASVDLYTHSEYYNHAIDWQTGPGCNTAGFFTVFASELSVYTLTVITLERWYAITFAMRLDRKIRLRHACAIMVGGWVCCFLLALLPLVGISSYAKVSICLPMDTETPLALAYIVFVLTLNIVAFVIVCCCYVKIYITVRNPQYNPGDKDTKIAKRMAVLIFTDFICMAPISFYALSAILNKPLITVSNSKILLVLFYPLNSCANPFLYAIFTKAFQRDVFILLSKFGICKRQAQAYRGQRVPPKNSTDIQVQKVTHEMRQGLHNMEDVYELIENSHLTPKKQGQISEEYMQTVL
How it was run: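 Antagonist mode: compound-treated TSHR-expressing HEK293 cells were stimulated with 1.5 ng/mL TSH (final) in presence of Ro20-1724 for 30 min at RT. HTRF cAMP detection after 1 h; each compound tested at 15 concentrations, triplicate.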

[2] = qHTS assay to identify small molecule agonists of the estrogen receptor alpha (ER-alpha) signaling pathway in the presence of an antagonist - cell viability counter screen (AID 1259386);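 also: series mostly up to about 92 µM; cells exposed to compounds for 22 h at 37 °C before the viability read; nearly all actives have a fitted effect of over 30% in size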
How it was run: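 Viability counter screen using VM7Luc4E2 (full-length ER-alpha, four ERE-luciferase). The cells were treated with compounds alongside ICI-182,780 10.0nM for 22hr, and live-cell protease fluorescence was quantified with CellTiter-Fluor.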

[3] = target: Progesterone receptor (Homo sapiens) (UniProt P06401); assay: qHTS assay to identify small molecule agonists of the progesterone receptor (PR) signaling pathway (AID 1346784; calls by dose curve; also: nearly all actives have a fitted effect of over 30% in size)
Progesterone receptor (Homo sapiens), sequence (P06401 whole entry, looked up): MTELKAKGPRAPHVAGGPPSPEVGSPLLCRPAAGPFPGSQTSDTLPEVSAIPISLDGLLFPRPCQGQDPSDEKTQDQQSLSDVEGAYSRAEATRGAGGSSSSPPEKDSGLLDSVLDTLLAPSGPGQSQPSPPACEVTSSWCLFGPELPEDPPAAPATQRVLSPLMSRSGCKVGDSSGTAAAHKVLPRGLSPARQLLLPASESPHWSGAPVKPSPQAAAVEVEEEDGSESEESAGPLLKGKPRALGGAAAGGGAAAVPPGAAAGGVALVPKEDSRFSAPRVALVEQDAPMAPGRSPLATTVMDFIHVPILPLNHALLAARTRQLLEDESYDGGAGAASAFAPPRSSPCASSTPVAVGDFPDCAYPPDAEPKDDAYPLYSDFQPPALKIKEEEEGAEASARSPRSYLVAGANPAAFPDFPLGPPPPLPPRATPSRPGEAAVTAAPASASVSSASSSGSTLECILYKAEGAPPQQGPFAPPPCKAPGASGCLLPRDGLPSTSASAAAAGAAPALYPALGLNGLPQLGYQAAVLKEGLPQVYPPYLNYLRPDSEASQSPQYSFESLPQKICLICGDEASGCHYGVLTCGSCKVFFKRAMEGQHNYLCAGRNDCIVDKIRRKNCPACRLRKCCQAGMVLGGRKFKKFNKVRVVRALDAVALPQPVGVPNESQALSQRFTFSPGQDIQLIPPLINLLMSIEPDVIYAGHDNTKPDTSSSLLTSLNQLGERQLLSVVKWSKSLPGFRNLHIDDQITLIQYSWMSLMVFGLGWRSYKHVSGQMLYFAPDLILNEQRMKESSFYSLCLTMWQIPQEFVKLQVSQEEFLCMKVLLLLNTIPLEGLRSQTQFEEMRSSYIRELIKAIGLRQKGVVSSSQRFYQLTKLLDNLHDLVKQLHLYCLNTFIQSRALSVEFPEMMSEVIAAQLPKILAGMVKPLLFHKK
How it was run: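 Reporter assay, GripTite PR-UAS-bla HEK 293T cells: 16 hr exposure to DMSO-dissolved compounds at 37C, 5% CO2, in steroid-depleted (2% charcoal-stripped FBS) medium; beta-lactamase measured by FRET fluorescence.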

[4] = qHTS assay to identify small molecule agonists of the progesterone receptor (PR) signaling pathway - cell viability counter screen (AID 1346799; calls by dose curve; also: nearly all actives have a fitted effect of over 45% in size; also: potency is read from the fitted curve at half-maximal effect)
How it was run: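 Multiplexed viability read: CellTiter-Glo luminescence, 30 min RT, following LiveBLAzer FRET measurement on PR-UAS-bla HEK293T cells exposed to compounds 16 hr.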

[5] = qHTS assay to identify small molecule antagonists of the TGF-beta/Smad signaling pathway - cell viability counter screen (AID 1346824); also: nearly all actives have a fitted effect of over 50% in size
How it was run: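 Cytotoxicity counter-screen run in the same wells as the beta-lactamase Smad reporter read: CellTiter-Glo luminescence after 30 min at room temperature. HEK 293T SBE-bla cells had 5 hr compound exposure at 37 C with TGF-beta1 (0.25 ng/mL stock).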

[6] = qHTS assay to identify small molecule agonists of the TGF-beta/Smad signaling pathway - cell viability counter screen (AID 1346829); also: top concentration of the series differs between compounds; nearly all actives have a fitted effect of over 45% in size
How it was run: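 After overnight seating at 37 C and 5% CO2, reporter cells got compounds for 5 hr and FRET substrate for 2 hr; cell viability then came from CellTiter-Glo luminescence.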

[7] = Human pregnane X receptor (PXR) small molecule agonists, qHTS cell viability counter screen (AID 1346977); also: nearly all actives have a fitted effect of over 50% in size
How it was run: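 In each well, the PXR reporter HepG2 line was checked for viability: CellTiter-Fluor reagent added 23hr post-dosing, fluorescence read after 1hr incubation at 37C.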

[8] = Caspase-3/7 induction in HepG2 cells by small molecules, qHTS assay (AID 1346978); also: nearly all actives have a fitted effect of over 15% in size
How it was run: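 Caspase-3/7 induction was measured by Caspase-Glo 3/7 luminescence (30 min, room temperature) after a 17 hr compound exposure of wild-type HepG2 cells seeded at 2,000 per well and pre-incubated 5 hr.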

[9] = Caspase-3/7 induction in CHO-K1 cells by small molecules, qHTS cell viability counter screen (AID 1346979); also: nearly all actives have a fitted effect of over 35% in size
How it was run: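 Following a 5hr settling period, CHO-K1 cells at 1,500 per well received DMSO-dissolved compounds. Cell viability was quantified 16hr later by CellTiter-Fluor fluorescence, measured after 1hr with reagent at 37C.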

[10] = Caspase-3/7 induction in CHO-K1 cells by small molecules, qHTS assay (AID 1346980); also: nearly all actives have a fitted effect of over 15% in size
How it was run: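 Luminescent Caspase-Glo 3/7 read (30min, room temperature) quantified apoptosis induction. Cells were wild-type CHO-K1, treated with compound for 17hr at 37 C and 5% CO2.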

[11] = Caspase-3/7 induction in HepG2 cells by small molecules, qHTS cell viability counter screen (AID 1346981); also: nearly all actives have a fitted effect of over 30% in size; also: potency is read from the fitted curve at half-maximal effect
How it was run: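 Viability determined by CellTiter-Fluor fluorescence in HepG2 wells also used for the luminescent Caspase-Glo 3/7 read. Compounds were present for 16 hr at 37 C, 5% CO2 before reagent addition.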

[12] = target: Nuclear receptor subfamily 1 group I member 2 (Homo sapiens) (UniProt O75469); assay: Human pregnane X receptor (PXR) small molecule agonists, qHTS assay (AID 1346982); also: nearly all actives have a fitted effect of over 35% in size; also: potency is read from the fitted curve at half-maximal effect
Nuclear receptor subfamily 1 group I member 2 (Homo sapiens), sequence (O75469 whole entry, looked up): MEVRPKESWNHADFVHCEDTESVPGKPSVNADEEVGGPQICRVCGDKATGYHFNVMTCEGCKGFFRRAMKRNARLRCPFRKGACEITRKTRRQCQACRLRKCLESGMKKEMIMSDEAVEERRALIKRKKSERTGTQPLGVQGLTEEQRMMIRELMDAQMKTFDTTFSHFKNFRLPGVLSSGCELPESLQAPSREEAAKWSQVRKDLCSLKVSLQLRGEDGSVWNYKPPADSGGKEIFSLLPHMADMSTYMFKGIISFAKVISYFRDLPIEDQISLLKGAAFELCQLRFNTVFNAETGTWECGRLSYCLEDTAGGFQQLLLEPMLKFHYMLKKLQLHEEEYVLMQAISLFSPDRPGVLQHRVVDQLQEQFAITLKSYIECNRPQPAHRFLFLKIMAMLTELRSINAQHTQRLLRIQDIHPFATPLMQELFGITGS
How it was run: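 Compound-induced hPXR transactivation of a CYP3A4 luciferase reporter was scored in HepG2 PXR-Luc cells over 24 hr at 37 C, 5% CO2, by luminescence.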

[13] = target: Nuclear receptor subfamily 1 group I member 2 (Rattus norvegicus) (UniProt Q9R1A7); assay: Rat pregnane X receptor (rPXR) activation by small molecules, qHTS assay (AID 1346983); settings: rPXR luciferase reporter cells, One-Glo luminescence, 24 h; max activation: active compounds read high; also: nearly all actives have a fitted effect of over 20% in size
Nuclear receptor subfamily 1 group I member 2 (Rattus norvegicus), sequence (Q9R1A7 whole entry, looked up): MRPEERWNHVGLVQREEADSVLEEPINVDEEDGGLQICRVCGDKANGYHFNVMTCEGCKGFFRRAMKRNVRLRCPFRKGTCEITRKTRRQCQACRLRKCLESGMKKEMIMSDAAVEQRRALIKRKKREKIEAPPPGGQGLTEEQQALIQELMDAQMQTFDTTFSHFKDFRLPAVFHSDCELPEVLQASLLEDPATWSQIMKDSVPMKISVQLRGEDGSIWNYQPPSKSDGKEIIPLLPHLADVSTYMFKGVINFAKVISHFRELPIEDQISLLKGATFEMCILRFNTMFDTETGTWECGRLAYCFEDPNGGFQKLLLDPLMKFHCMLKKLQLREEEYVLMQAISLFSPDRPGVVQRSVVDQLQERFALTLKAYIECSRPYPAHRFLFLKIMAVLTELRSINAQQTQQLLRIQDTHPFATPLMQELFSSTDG
How it was run: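 Luminescent readout (One-Glo luciferase, 30 min room temperature) followed 24 hr compound treatment at 37 C of rPXR cells plated 2,000 per well and preincubated 5hr; qHTS format with compounds delivered in DMSO.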

[14] = target: Nuclear receptor subfamily 1 group I member 2 (Homo sapiens) (UniProt O75469); assay: CYP3A4 induction through human pregnane X receptor (PXR) by small molecules, qHTS assay (AID 1346984); also: nearly all actives have a fitted effect of over 40% in size
How it was run: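 Readings come from a luciferase reporter: DPX-2 cells, which are HepG2 cotransfected with PXR and a CYP3A4-promoter construct, were exposed to test compounds for 24 h at 37C before One-Glo detection.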

[15] = target: Nuclear receptor subfamily 1 group I member 2 (Homo sapiens) (UniProt O75469); assay: Human pregnane X receptor (PXR) activation by small molecules, qHTS assay (AID 1346985); also: nearly all actives have a fitted effect of over 40% in size
How it was run: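 DPX-2 cells (HepG2 co-transfected with a PXR response element and a CYP3A4-promoter luciferase construct) were seeded at 2,000 per well, rested 5 hr at 37C, then exposed to DMSO-dissolved compounds for 24 hr. Activation was read as luciferase luminescence.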

[16] = target: Progesterone receptor (Homo sapiens) (UniProt P06401); assay: qHTS assay to identify small molecule antagonists of the progesterone receptor (PR) signaling pathway (AID 1346795; active = well fitted inhibition curve with a large enough effect in the signal ratio in the repeat runs, not every such curve was filed as active; the % refers to the signal ratio)
How it was run: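 Stimulus R5020 at 1 nM final; cells HEK293T PR-UAS-bla; medium with 2% charcoal-stripped FBS; compound exposure 16 hr at 37C, 5% CO2; detection by FRET beta-lactamase substrate, 2 hr, room temperature.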

[17] = qHTS assay to identify small molecule agonists of the TGF-beta/Smad signaling pathway (AID 1346859; active = well fitted activation curve with a large enough effect in the signal ratio in the repeat runs, not every such curve was filed as active; the % refers to the signal ratio; also: series mostly up to about 77 µM)
How it was run: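 Screening used HEK 293T SBE-bla cells at 4,000/well. Test agents: 5 hr, 37 C. Detection: FRET substrate, 2 hr RT, then excitation 405 nm with emissions at 460 and 530 nm.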

[18] = qHTS assay to identify small molecule antagonists of the progesterone receptor (PR) signaling pathway - cell viability counter screen (AID 1346798); also: nearly all actives have a fitted effect of over 50% in size; also: potency is read from the fitted curve at half-maximal effect
How it was run: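 In the same plates used for the beta-lactamase readout, cell viability of compound- and R5020-treated PR-UAS-bla HEK293T cells (16 hr, 37C) was assessed by CellTiter-Glo luminescence.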

[19] = target: Thyrotropin-releasing hormone receptor (Homo sapiens) (UniProt P34981); assay: qHTS assay to identify small molecule antagonists of the thyrotropin-releasing hormone receptor (TRHR) signaling pathway (AID 1346877; active = well fitted inhibition curve with a large enough effect in the repeat runs, not every such curve was filed as active; also: series mostly up to about 51 µM)
Thyrotropin-releasing hormone receptor (Homo sapiens), sequence (P34981 whole entry, looked up): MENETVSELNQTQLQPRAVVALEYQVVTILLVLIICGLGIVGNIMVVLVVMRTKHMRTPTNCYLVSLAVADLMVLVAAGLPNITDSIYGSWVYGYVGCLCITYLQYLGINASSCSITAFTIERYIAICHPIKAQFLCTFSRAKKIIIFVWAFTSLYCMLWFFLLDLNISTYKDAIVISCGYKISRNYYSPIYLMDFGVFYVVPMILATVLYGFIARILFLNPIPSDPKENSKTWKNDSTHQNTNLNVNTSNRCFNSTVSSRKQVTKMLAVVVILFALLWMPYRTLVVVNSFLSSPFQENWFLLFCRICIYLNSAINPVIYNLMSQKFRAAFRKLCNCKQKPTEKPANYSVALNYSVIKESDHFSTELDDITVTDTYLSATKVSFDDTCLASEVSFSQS
How it was run: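 Following an 18 h incubation at 37 °C and a 2 h calcium dye load, TRHR-HEK293 cells were exposed to compound (5 min, room temperature) and challenged with TRH, 1 nM final.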

[20] = target: Thyrotropin-releasing hormone receptor (Homo sapiens) (UniProt P34981); assay: qHTS assay to identify small molecule agonists of the thyrotropin-releasing hormone receptor (TRHR) signaling pathway (AID 1346891; calls by dose curve; also: series mostly up to about 58 µM)
How it was run: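 Readout was intracellular calcium fluorescence in TRHR-Hek293 cells. Cells were incubated 18 h, dye-loaded 2 h at 37 °C, and treated with compound in agonist mode.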
% is scaled to controls: 0 for no effect and ±100 for the full control effect.

O=C(O)CCC(=O)c1ccc(-c2ccccc2)cc1
inactive: Potency [1] | Potency [2] | Potency [3] | Potency [4] | outcome [5] | Potency [6] | Potency [7] | Potency [8] | Potency [9] | outcome [10] | Potency [11] | Potency [12] | max activation [13] 11.9% | Potency [14] | Potency [15]

CCN(CC)C(=O)N1CCN(C)CC1
inactive: Potency [1] | Potency [2] | Potency [3] | Potency [16] | Potency [4] | outcome [5] | Potency [6] | Potency [17] | Potency [7] | Potency [8] | outcome [10] | Potency [11] | Potency [12] | max activation [13] -2.03% | Potency [14] | Potency [15]

CCCCCCCCCCCSCC(=O)O
inactive: Potency [1] | Potency [2] | Potency [18] | outcome [5] | Potency [6] | Potency [17] | outcome [19] | outcome [20] | Potency [7] | Potency [8] | Potency [9] | outcome [10] | Potency [11] | Potency [12]
active: Potency [4] 21.7 µM

O=C(c1ccccc1)C1CCC1
inactive: Potency [1] | Potency [2] | Potency [3] | Potency [18] | outcome [5] | Potency [6] | Potency [17] | outcome [19] | outcome [20] | Potency [7] | Potency [8] | Potency [9] | outcome [10] | Potency [11] | Potency [12]

CNS(=O)(=O)c1cc(C(=O)N2CCC(CCN3C4CCC3CC(n3c(C)nc5ccccc53)C4)(c3cccc(F)c3)CC2)c(Cl)cc1F (centres undefined)
inactive: Potency [1] | Potency [2] | Potency [3] | outcome [5] | Potency [6] | outcome [10] | Potency [12]
active: Potency [18] 24.3 µM | Potency [4] 5.45 µM | Potency [11] 13.7 µM

CC(=O)C(C)=O
inactive: Potency [1] | Potency [2] | Potency [3] | Potency [4] | outcome [5] | Potency [17] | Potency [7] | Potency [8] | Potency [9] | outcome [10] | Potency [11] | Potency [12]

CC(C)(C)C1(CCc2ccc(Cl)cc2)CO1 (centres undefined)
inactive: Potency [1] | Potency [2] | Potency [3] | Potency [18] | Potency [4] | Potency [17] | outcome [19] | outcome [20] | Potency [7] | Potency [8] | outcome [10] | Potency [11]

CCCCCC
inactive: Potency [1] | Potency [2] | Potency [3] | Potency [16] | Potency [4] | Potency [6] | Potency [17] | outcome [19] | outcome [20] | Potency [7] | Potency [8] | Potency [9] | outcome [10] | Potency [11]

CCOC(=O)N1CCC(Nc2ccc(Cl)cc2N)CC1
inactive: Potency [1] | Potency [2] | Potency [3] | Potency [18] | Potency [4] | Potency [6] | Potency [17] | outcome [19] | outcome [20] | Potency [7] | Potency [8] | Potency [9] | outcome [10] | Potency [11] | Potency [12]

CN1C(CSCC(F)(F)F)Nc2cc(Cl)c(S(N)(=O)=O)cc2S1(=O)=O (centres undefined)
active: Potency [12] 29.8 µM
inactive: Potency [1] | Potency [2] | Potency [3] | Potency [16] | Potency [4] | Potency [6] | Potency [17] | Potency [7] | Potency [8] | outcome [10]

CCCCCCCC/C=C/C(=O)O
inactive: Potency [1] | Potency [2] | Potency [3] | Potency [4] | outcome [5] | Potency [6] | Potency [17] | outcome [19] | outcome [20] | Potency [7] | Potency [8] | Potency [9] | outcome [10] | Potency [11] | Potency [12]

C=CC(=O)NC(C)C
inactive: Potency [1] | Potency [2] | Potency [3] | Potency [16] | Potency [4] | outcome [5] | Potency [6] | Potency [17] | Potency [7] | Potency [8] | Potency [9] | outcome [10] | Potency [11] | Potency [12]

[Cl][Nd]([Cl])[Cl]
inactive: Potency [1] | Potency [2] | Potency [3] | Potency [4] | outcome [5] | Potency [6] | Potency [17] | outcome [19] | outcome [20] | Potency [7] | Potency [8] | Potency [9] | outcome [10] | Potency [11] | Potency [12]

CNC1CCCN(c2c(F)cc3c(=O)c(C(=O)O)cn(C4CC4)c3c2OC)C1 (centres undefined)
inactive: Potency [1] | Potency [2] | Potency [3] | Potency [16] | Potency [4] | outcome [5] | Potency [17] | Potency [7] | Potency [8] | outcome [10] | Potency [12] | max activation [13] -1.63% | Potency [14] | Potency [15]

C[C@@H]1C[C@H]2[C@@H]3CCC4=CC(=O)C=C[C@]4(C)[C@@]3(F)[C@@H](O)C[C@]2(C)[C@@]1(O)C(=O)COP(=O)(O)O
inactive: Potency [1] | Potency [2] | Potency [3] | Potency [4] | outcome [5] | Potency [6] | Potency [17] | outcome [19] | outcome [20] | Potency [7] | Potency [8] | Potency [9] | outcome [10] | Potency [12]

CCCCOCCOC(=O)c1cccnc1
inactive: Potency [1] | Potency [2] | Potency [3] | Potency [16] | outcome [5] | Potency [6] | Potency [17] | outcome [19] | Potency [7] | Potency [8] | Potency [9] | outcome [10] | Potency [12]

COc1cc(S(=O)(=O)Nc2ccccc2)c(OC)cc1N
active: Potency [12] 27.3 µM
inactive: Potency [1] | Potency [2] | Potency [16] | Potency [18] | Potency [6] | Potency [17] | outcome [19] | outcome [20] | Potency [7] | Potency [8] | Potency [9] | outcome [10] | Potency [11]
